An excerpt weighted towards active compounds, which were near 2.2% of everything screened.
LDHA block: qHTS assay for inhibitors of human lactate dehydrogenase. AID 1347041, 2019. purified LDHA, NADH/diaphorase-resazurin fluorescence; active compounds read low. 0.15% of 480,000 active. L-lactate dehydrogenase A chain (Homo sapiens), P00338. activity change, % (values are at about 110 or 230 µM); in the data active means activity change below about -30%; inconclusive means mostly about -25% to -30%
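Enzyme activity of human lactate dehydrogenase 5 (2 nM; 0.06 mM NADH, 0.2 mM pyruvate, 5 min, RT) is measured via a resazurin/diaphorase fluorescence readout of residual NADH.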
HepG2 tox: qHTS for Inhibitors of TGF-b: Cytotox Counterscreen; HepG2 CAGA-GFP viability, ATP luminescence, 18 h; Potency, µM (top dose mostly 46.1 µM), actives largely listed as cytotoxic; 0.76% of 410,000 active; AID 588856, 2011
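CellTiter-Glo luminescence gave cytotoxicity after 18 hours at 37 degrees C. The cells were HepG2 CAGA-GFP in 1% FBS DMEM, stimulated with 500 pg/mL TGF-beta after compound addition. %Activity was normalised to no-cell wells (complete cell-killing) and DMSO (no toxicity), and curves were fitted and classified.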
S2 tox: Viability Counterscreen for Primary qHTS for Inhibitors of ATXN expression; Potency, µM (top dose mostly 56.7 µM), actives largely listed as cytotoxic; AID 651635, 2014; S2 cells (HEK-293 line with an ATXN2-luciferase reporter) viability, CellTiter-Fluor protease fluorescence, 24 h; 0.49% of 400,000 active; further: nearly all actives have a fitted effect of over 40% in size
mIDH1 inhibitor: qHTS for Inhibitors of mutant isocitrate dehydrogenase 1 (IDH1): qHTS | 0.093% of 390,000 active | IDH1-R132H enzyme, NADPH consumption, diaphorase/resazurin fluorescence | Isocitrate dehydrogenase [NADP] cytoplasmic (Homo sapiens), O75874 | Potency, µM (series often up to 76.6 µM), usual class: inhibitors; further: nearly all actives have a fitted effect of over 65% in size
Target sequence (O75874 whole entry R132H, stated change not applied): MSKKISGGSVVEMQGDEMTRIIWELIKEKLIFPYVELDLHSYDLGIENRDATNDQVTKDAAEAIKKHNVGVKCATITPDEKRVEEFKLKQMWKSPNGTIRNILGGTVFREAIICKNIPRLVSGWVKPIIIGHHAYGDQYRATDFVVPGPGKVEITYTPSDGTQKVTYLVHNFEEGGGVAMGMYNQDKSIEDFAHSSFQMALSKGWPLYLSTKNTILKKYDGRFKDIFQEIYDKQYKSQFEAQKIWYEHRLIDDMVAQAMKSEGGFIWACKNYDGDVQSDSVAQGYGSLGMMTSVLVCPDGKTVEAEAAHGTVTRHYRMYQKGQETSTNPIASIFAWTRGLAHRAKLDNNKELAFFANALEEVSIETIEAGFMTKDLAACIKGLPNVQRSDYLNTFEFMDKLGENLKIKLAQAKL
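IDH1-R132H (0.5 ug/mL) preincubated 30 min with compound, then NADPH (0.016 mM) and alpha-KG (2 mM) added; 80 min at RT, pH 7.5. Remaining NADPH coupled via diaphorase/resazurin to fluorescence (540/590 nm); concentration-response curves normalized to no-enzyme control.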
ATXN2 expr inh: Primary qHTS for Inhibitors of ATXN expression. HEK-293 ATXN2-luciferase reporter, luminescence, 24 h. Potency, µM (doses to about 57 µM), actives largely listed as inhibitors. 0.72% of 360,000 active. AID 1745845, 2022; further: nearly all actives have a fitted effect of over 55% in size
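qHTS (up to 57 uM final) was run with 24 h compound exposure of reporter cells at 37 °C. Each well was multiplexed: SteadyGlo luminescence measured ATXN2-luciferase expression after a fluorogenic Gly-Phe-AFC viability readout (25 uM final).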
TGFb SMAD3 inh: qHTS for Inhibitors of TGF-b. 1.2% of 410,000 active. HepG2 CAGA-GFP TGF-b/SMAD3 reporter, GFP fluorescence, 18 h; TGF-beta stimulated, 500 pg/mL final. Potency, µM (titrated, usually from 46.1 µM), hits mostly inhibitors; further: nearly all actives have a fitted effect of over 65% in size
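Using HEPG2 CAGA-GFP reporter cells at 1000 cells/well, we pinned test compounds, stimulated with recombinant TGF-beta (500 pg/mL final) and measured total well GFP after 18 h.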
Large screens that a line does not name were inactive; ! = not active in a repeat. Unless noted, the call rests on the fitted dose curve; in most records, active means well fitted curve in the direction sought with a large enough effect; inconclusive means small, poorly fitted or top-dose-only effect, or another doubt; inactive means no such curve, though single readings can be large; an effect the other way counts as inactive or inconclusive.

CC(C)c1nnc(NC(=O)CCC(=O)NC2CCCCC2)s1	none
O=c1oc2ccc(C#CC3(O)CCCCC3)cc2cc1-n1cc(-c2ccccn2)nn1	S2 tox inconclusive
COc1cc(NC(=O)CCS(=O)(=O)c2nc(-c3cccs3)cc(C(F)(F)F)n2)cc(OC)c1OC	HepG2 tox 11µM, TGFb SMAD3 inh 13µM (no result: S2 tox, ATXN2 expr inh)
CCc1cc2c(=O)c(-c3cnn(-c4ccccc4)c3)c(C)oc2cc1OCC(=O)Nc1cccc(C)c1	S2 tox 1.78µM, ATXN2 expr inh inconclusive
CCN(CC)C(=S)SSC(=S)N(CC)CC	S2 tox 70.8µM!, ATXN2 expr inh inconclusive, TGFb SMAD3 inh inconclusive
COc1ccc(CNC(=O)C(c2cccs2)N(C(=O)c2csnn2)C2CC2)cc1 (configuration not stated)	none
CC(=O)Nc1ccc(S(=O)(=O)NC2=C(N3CCN(c4ccc(F)cc4)CC3)C(=O)c3ccccc3C2=O)cc1	S2 tox inconclusive, TGFb SMAD3 inh 11µM
COc1ccc(C(CNC(=O)c2cccc(NS(=O)(=O)c3ccc(Br)cc3)c2)N(C)C)cc1 (configuration not stated)	HepG2 tox 7.1µM
Cc1cc(C(=O)Nc2ccc(-n3c(C)nc4ccccc4c3=O)cc2)ccc1[N+](=O)[O-]	none
N#CC(C#N)=C1C=CC=CN1/C(=C\c1ccccc1Cl)C(=O)c1ccccc1	HepG2 tox 7.08µM, S2 tox inconclusive, ATXN2 expr inh 12.6µM, TGFb SMAD3 inh 3.16µM
COc1ccc(CCNC(=O)C(=O)c2cn(CC(=O)N3CCCC3)c3ccccc23)cc1OC	none (no result: ATXN2 expr inh)
O=C(c1[nH]ncc1-c1ccccc1)C1CO1 (configuration not stated)	HepG2 tox 13µM
CC(C)CCn1c(SCC(=O)NC2CC2)nc2cc(Cl)ccc2c1=O	none
O=C(NC(=S)Nc1cccc([N+](=O)[O-])c1)C1CCCC1	none
CCOC(=O)C1CCCN(C(=O)c2ccc3c(c2)N(Cc2ccccc2)C(=O)c2ccccc2S3=O)C1 (configuration not stated)	TGFb SMAD3 inh 10µM
Cc1c(NC(=O)CN2c3ccccc3CC2C)c(=O)n(-c2ccccc2)n1C (configuration not stated)	none (no result: ATXN2 expr inh)
Cc1ccc(-c2cc(C(=O)N3CCN(c4ncccn4)CC3)c3cc(Br)ccc3n2)o1	none (no result: S2 tox)
COc1ccc2[nH]c(C(=O)NCCN3CCCCC3)cc2c1	HepG2 tox 7.9µM
O=C(CCc1ccccc1)Nc1cc2c(cc1Cl)OCCO2	none
CCN(CC)C(=O)[C@H]1C[C@H](CC(=O)NCCCN(C)C)C(=O)N2CCc3c([nH]c4cc(-c5ccco5)ccc34)[C@]12C	none
CCn1c(=O)[nH]c(=O)c2c(N)c(C(=O)c3cc(F)ccc3F)sc21	TGFb SMAD3 inh 11µM
Cc1ccc(NC(=O)c2ccc(-n3cccn3)c([N+](=O)[O-])c2)cc1	none
Cc1ccc(C)c(-c2ccc(=O)n(Cc3ccc(F)cc3Cl)n2)c1	S2 tox inconclusive, TGFb SMAD3 inh 13µM
COc1ccc(-n2c(C)cc(/C=N/Nc3nnc(C)n3N)c2C)cc1	HepG2 tox 5µM, S2 tox inconclusive, TGFb SMAD3 inh 3.5µM
CC(C)N(C(=O)[C@H]1C[C@H](CC(=O)NCCCN(C)C)C(=O)N2CCc3c([nH]c4cc(-c5ccco5)ccc34)[C@]12C)C(C)C	HepG2 tox 20µM, S2 tox 32µM, ATXN2 expr inh inconclusive, TGFb SMAD3 inh inconclusive
CCCc1[nH]c2ccc(C#N)cc2c1CCC	ATXN2 expr inh inconclusive, TGFb SMAD3 inh 20µM (no result: S2 tox)
Cc1ccc(OCCn2cc(/C=C(\C#N)C(=O)NCC3CCCO3)c3ccccc32)cc1 (configuration not stated)	none
CCCCc1c(Cc2ccccc2)ncn1CCc1ccccc1OC	ATXN2 expr inh 14µM (no result: HepG2 tox, S2 tox, mIDH1 inhibitor, TGFb SMAD3 inh)
C=CC[C@@H](CC(=O)N(CCO)Cc1ccccc1)C(=O)N[C@H](COC(=O)[C@@H](CC=C)Cc1ccc(F)cc1)C(C)(C)C	S2 tox inconclusive, TGFb SMAD3 inh inconclusive
COc1ccc(OC)c(C2c3c(-c4ccc(Br)cc4)n[nH]c3C(=O)N2c2ccc(Cl)cc2)c1 (configuration not stated)	HepG2 tox 11.2µM, ATXN2 expr inh inconclusive, TGFb SMAD3 inh 3.98µM (no result: S2 tox)
CCc1ccccc1N1CC(c2nc3ccccc3n2Cc2cccc(C)c2)CC1=O (configuration not stated)	S2 tox inconclusive, ATXN2 expr inh inconclusive, TGFb SMAD3 inh 6.31µM
COc1ccc(C(=O)NC(NC(=S)Nc2ccc(S(N)(=O)=O)cc2)C(Cl)(Cl)Cl)cc1 (configuration not stated)	LDHA block -33.6
CCC(C)[C@H](N)C(=O)N[C@H]1CCC2C3CC=C4C[C@@H](O)CC[C@]4(C)C3CC[C@@]21C (some centres not stated)	HepG2 tox 15.8µM, S2 tox inconclusive, TGFb SMAD3 inh inconclusive (no result: ATXN2 expr inh)
O=C(Nc1ccc(C2=NCCN2)cc1)c1ccc(C(=O)Nc2ccc(C3=NCCN3)cc2)c([N+](=O)[O-])c1	LDHA block -36
CC(=O)c1cccc(NC(=O)CSc2n[nH]c(-c3ccncc3)n2)c1	none
CCOc1ccccc1CNc1ccc(O)cc1	S2 tox inconclusive, TGFb SMAD3 inh 16µM
COc1cc(/C=C2\SC(=Nc3ccccc3)N(Cc3ccco3)C2=O)ccc1OC(C)C(=O)O (configuration not stated)	none
Oc1ccccc1C1C=C(c2ccc3c(c2)OCO3)NC(c2cccc(Br)c2)N1 (configuration not stated)	TGFb SMAD3 inh inconclusive (no result: S2 tox, mIDH1 inhibitor, ATXN2 expr inh)
C/C(=N\NC(=O)c1ccc(Cl)cc1)c1ccccn1	S2 tox inconclusive, ATXN2 expr inh inconclusive, TGFb SMAD3 inh 2µM
COc1ccccc1/C=C/C1(C(=O)NC2CCCC2)CC(=O)N1c1ccc(C)cc1 (configuration not stated)	S2 tox inconclusive, ATXN2 expr inh inconclusive, TGFb SMAD3 inh inconclusive
CCSc1nnc(NC(=O)[C@@H](NC(=O)c2ccc(C(C)(C)C)cc2)C(C)C)s1	TGFb SMAD3 inh inconclusive
O=S(=O)(Nc1nc2ccccc2nc1Cl)c1ccc(Br)cc1	TGFb SMAD3 inh 13µM (no result: ATXN2 expr inh)
CSc1ccccc1NC(=O)CN(C)C(=O)COc1cccc2cccnc12	HepG2 tox 11µM, TGFb SMAD3 inh inconclusive
CCC(C)c1ccc(S(=O)(=O)N2CCN(CC(O)CN3CCOCC3)CC2)cc1 (configuration not stated)	LDHA block -32.7
O=S(=O)(Nc1ccc(Br)cn1)c1cccs1	none
COc1ccc(-c2ccc(OC)c(C3C4C=CCC(C)C4C(=O)N3Cc3ccccc3)c2)cc1OC (configuration not stated)	none (no result: LDHA block, S2 tox, mIDH1 inhibitor, ATXN2 expr inh)
O=C1C=C(N2CCCCC2)c2ccccc2C1=O	ATXN2 expr inh 30µM, TGFb SMAD3 inh 2.8µM (no result: S2 tox)

High-throughput results: PubChem BioAssay, National Center for Advancing Translational Sciences (NCATS)
